The results in this text go back to PubChem BioAssay (NCI).

About 83,000 compounds went through this panel and 20% of them were active in at least one assay; those are over-represented in the sample as a whole.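 A percent growth of 40 corresponds to 60% growth inhibition; 0 means no net growth; -100 means all cells died. Active threshold: below 10.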 Values without a mark were called inactive. Calls of active or inactive are those of the source.

Common to all, as to experiment: NCI-60 one-dose screen, 48 h (100 = growth as untreated, 0 = no growth, -100 = all killed)
One test concerns SK-MEL-2 melanoma. The following applies: 10 µM unless noted.
The subject of another test is EKVX NSCLC. The settings on record: 10 µM unless noted.
In the next test the test system is SN12C renal. The settings on record: 10 µM unless noted.
For a further test, the system named is UO-31 renal. The following applies: 10 µM unless noted.
Another test concerns TK-10 renal. The settings on record: 10 µM unless noted.
The subject of a further test is ACHN renal. The settings on record: 10 µM unless noted.
In the next test the test system is CAKI-1 renal. The following applies: 10 µM.
The subject of another test is A498 renal. The following applies: 10 µM unless noted.
In the next test the test system is CCRF-CEM leukemia. The following applies: 10 µM unless noted.
The test system of another test is MOLT-4 leukemia. The following applies: 10 µM unless noted.
Another test concerns SR leukemia. The following applies: 10 µM unless noted.
In a further test the test system is RPMI-8226 leukemia. The following applies: 10 µM unless noted.
The next test concerns OVCAR-8 ovarian. The following applies: 10 µM unless noted.
For another test, the system named is OVCAR-5 ovarian. The following applies: 10 µM unless noted.
For the next test, the system named is OVCAR-4 ovarian. The settings on record: 10 µM unless noted.
The subject of the next test is SK-OV-3 ovarian. The following applies: 10 µM unless noted.
Another test concerns IGROV1 ovarian. The following applies: 10 µM unless noted.
For a further test, the system named is HS 578T breast. The settings on record: 10 µM unless noted.
The next test relates to NCI/ADR-RES ovarian. The settings on record: 10 µM unless noted.
For a further test, the system named is OVCAR-3 ovarian. The settings on record: 10 µM unless noted.

As to `O=C(NCCNc1cc(-c2cn(-c3ccccc3)nc2-c2cccc(O)c2)ccn1)Nc1ccc(Cl)c(C(F)(F)F)c1`, the growth in the test with SK-MEL-2 melanoma is 104%; with EKVX NSCLC, 56.7%; in the test on SN12C renal, 65.6%; in the test with UO-31 renal it was 42.1%; with TK-10 renal, 98.1%; in the test on ACHN renal, 44.2%. Moreover, the growth with CAKI-1 renal is 46%; in the test with A498 renal it was 72.5%; with CCRF-CEM leukemia, 54.1%; in the test with MOLT-4 leukemia it was 47.1%; in the test on SR leukemia it was 65.5%; in the test with RPMI-8226 leukemia, 17.5%. In addition, the growth was 74.1% in the test on OVCAR-8 ovarian; 59.9% in the test on OVCAR-5 ovarian; 73.5% in the test on OVCAR-4 ovarian; 94.6% with SK-OV-3 ovarian; 69% in the test on IGROV1 ovarian; 41.6% in the test with HS 578T breast. For the same molecule, the growth in the test with NCI/ADR-RES ovarian is 49.8%.

Consider `COc1ccc(S(=O)(=O)n2cc(C=O)c3ccccc32)c(OC)c1`, for which the growth in the test with SK-MEL-2 melanoma is 96.1%; in the test with EKVX NSCLC, 91.4%; with SN12C renal, 85.2%; with UO-31 renal it was 52.4%; with TK-10 renal, 106%; with ACHN renal, 85.6%. Further, the growth in the test on CAKI-1 renal was 52.5%; in the test on A498 renal, 92.4%; in the test with CCRF-CEM leukemia, 33.5%; with MOLT-4 leukemia, 29.2%; with SR leukemia, 16.4%; with RPMI-8226 leukemia, 38.7%. The growth is 76.1% in the test on OVCAR-8 ovarian; 96.1% in the test with OVCAR-5 ovarian; 80.9% in the test with OVCAR-4 ovarian; 97.4% in the test on SK-OV-3 ovarian; 86.6% in the test with IGROV1 ovarian; 78.3% with HS 578T breast. Also, the growth in the test with NCI/ADR-RES ovarian is 51%.

On to `C#C[C@]1(O)CC[C@H]2[C@@H]3CC=C4c5sc(Nc6cccc(Cl)n6)nc5CC[C@]4(C)[C@H]3CC[C@@]21C`, for which the growth in the test on SK-MEL-2 melanoma was -24.9% (active); in the test with EKVX NSCLC, 1.89% (active); in the test with SN12C renal it was 40%; in the test on UO-31 renal it was -37.8% (active); in the test on TK-10 renal, 33.2%; in the test on ACHN renal, 16.4%. For the same molecule, the growth with CAKI-1 renal was -40.6% (active); in the test on A498 renal, -62.6% (active); in the test with CCRF-CEM leukemia, 5.11% (active); in the test with MOLT-4 leukemia, -15.9% (active); with SR leukemia it was 2.56% (active); with RPMI-8226 leukemia, -23.2% (active). Moreover, the growth was 29.3% with OVCAR-8 ovarian; 22.8% in the test on OVCAR-5 ovarian; 47.8% with OVCAR-4 ovarian; -13.7% (active) with SK-OV-3 ovarian; 35.6% in the test with IGROV1 ovarian; -19.9% (active) in the test with HS 578T breast. Also, the growth with NCI/ADR-RES ovarian was 23%.

As to `Oc1ccc(CSc2nnc(-c3cnccn3)n2-c2ccccc2)c2cccnc12`, the growth was 42.6% in the test on SK-MEL-2 melanoma; 44% in the test with EKVX NSCLC; 24.5% with SN12C renal; 10.7% in the test on UO-31 renal; 37.7% in the test on TK-10 renal; 15.4% in the test on ACHN renal. For the same molecule, the growth in the test with CAKI-1 renal is 16.7%; in the test on A498 renal it was 10.9%; in the test on CCRF-CEM leukemia, 16.7%; in the test with MOLT-4 leukemia, 21.3%; in the test on SR leukemia, 42.1%; with RPMI-8226 leukemia, 29.1%. Moreover, the growth in the test on OVCAR-8 ovarian was 23.1%; in the test with OVCAR-5 ovarian it was 50.3%; with OVCAR-4 ovarian it was 16.5%; in the test with SK-OV-3 ovarian, 21.1%; in the test with OVCAR-3 ovarian, 14.8%; in the test on HS 578T breast, 29.4%. In addition, the growth with NCI/ADR-RES ovarian is 10.9%.

With `COc1cc(/C=N/n2cnc3oc(-c4ccccc4)cc3c2=N)cc(CN2CCCCC2)c1O`, the growth in the test on SK-MEL-2 melanoma is -38.5% (active); in the test on EKVX NSCLC it was -22.7% (active); with SN12C renal, -78.8% (active); with UO-31 renal it was -91.6% (active); with TK-10 renal, -82.5% (active); with ACHN renal it was -97.7% (active). The growth was -94.2% (active) with CAKI-1 renal; 15% in the test on A498 renal; -6.9% (active) with CCRF-CEM leukemia; 2% (active) with MOLT-4 leukemia; 28.9% with SR leukemia; -30.4% (active) with RPMI-8226 leukemia. Besides, the growth in the test with OVCAR-8 ovarian is -38.7% (active); in the test with OVCAR-5 ovarian it was -81% (active); in the test on OVCAR-4 ovarian, -63.1% (active); in the test with SK-OV-3 ovarian, 105%; in the test with OVCAR-3 ovarian, 114%; in the test on HS 578T breast, -35.9% (active). In addition, the growth in the test on NCI/ADR-RES ovarian was -0.827% (active).

Consider `O=C(CCCCCCN1CC(=O)N2[C@@H](c3cccc(Br)c3)c3[nH]c4ccccc4c3C[C@H]2C1=O)NO`, for which the growth with SK-MEL-2 melanoma is 33.5%; in the test with EKVX NSCLC it was 54.8%; with SN12C renal, 44.7%; in the test with UO-31 renal, 46.2%; in the test with TK-10 renal, 28.1%; with ACHN renal it was 73.4%. The growth in the test with CAKI-1 renal is 23.1%; in the test with A498 renal it was 49.4%; with CCRF-CEM leukemia, 14.9%; with MOLT-4 leukemia, 12.4%; in the test with SR leukemia it was 37.4%; in the test with RPMI-8226 leukemia, 13.4%. The growth with OVCAR-8 ovarian is 24.9%; in the test on OVCAR-5 ovarian, 29%; with OVCAR-4 ovarian, 48.9%; in the test with SK-OV-3 ovarian, 13.9%; with OVCAR-3 ovarian, 6.19% (active); with HS 578T breast, 61.4%. Besides, the growth in the test on NCI/ADR-RES ovarian is 91.9%.

With `C/C(=C(/C)C1CC1CCN(C(=O)c1ccccn1)S(=O)(=O)c1ccc(C)cc1)C1CCCCC1` (stereo not drawn), the growth in the test on SK-MEL-2 melanoma is 101%; in the test with EKVX NSCLC, 77.6%; in the test on SN12C renal it was 98.2%; in the test with UO-31 renal it was 86.4%; in the test on TK-10 renal, 105%; in the test on ACHN renal, 99.3%. Further, the growth was 78.9% in the test with CAKI-1 renal; 94.6% in the test on A498 renal; 92.5% in the test with CCRF-CEM leukemia; 88.2% in the test with MOLT-4 leukemia; 105% with SR leukemia; 92.2% in the test with RPMI-8226 leukemia. The growth with OVCAR-8 ovarian is 96.8%; in the test with OVCAR-5 ovarian, 93.1%; in the test with OVCAR-4 ovarian, 83.8%; in the test on SK-OV-3 ovarian, 101%; in the test with OVCAR-3 ovarian it was 108%; with HS 578T breast it was 102%. In addition, the growth in the test on NCI/ADR-RES ovarian was 81.9%.
